The panel holds about 79,000 compounds, 15% with a hit somewhere; the sample as a whole holds those more often. Activity calls are given as the source filed them. No stated cut-off is given here; in the data, active means growth inhibition above about 70%; inactive means the rest.

This test is described as follows: NCI Yeast Anticancer Drug Screen. Data for the sgs1 strain (AID 173).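 Further: 0% = growth of vehicle-only control cultures.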 As to conditions: S. cerevisiae sgs1 mutant, at 100.0 µM, hits give high values. The essentials: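 Vehicle-treated cultures served as reference for growth inhibition of a yeast strain altered in DNA damage repair or cell cycle control after compound exposure.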
As for `COc1cc(/C=C2\CCC/C(=C\c3ccc(O)c(OC)c3)C2=O)ccc1O`, the growth inhibition is -6% (inactive).

As for `CN(C)CCNC(=O)c1cccc2cc([N+](=O)[O-])ccc12`, the growth inhibition is 93% (active).

Take `CCC(C)(C)c1ccc(Oc2cccc(C(=O)O)c2)cc1`: the growth inhibition is 68% (inactive).

`CCCCCCSc1ncnc2[nH]ncc12`: the growth inhibition is 3% (inactive).

`CC(=O)Nc1ccc(/C=C/[N+](=O)[O-])cc1`: the growth inhibition is 99% (active).

`CCOC(=O)c1[nH]n(-c2ccccc2)c(=O)c1C=NC(=S)C(N)=S`: the growth inhibition was 97% (active).

On to `CCCC(O)C1CC(C(C)C)CCC1C` (stereo not drawn), for which the growth inhibition is 94% (active).

For the compound `O=[n+]1c2ccccc2n([O-])c2cc(Br)ccc21`, the growth inhibition is 98% (active).

`CN(C)CCNC(=O)c1cccc2c1Oc1c(cccc1[N+](=O)[O-])O2`: the growth inhibition is 48% (inactive).

`Nc1ncc(-c2ccc(Br)cc2)s1`: the growth inhibition is 97% (active).

With `Cc1cc2cc3cc(C)c(N)cc3nc2cc1N`, the growth inhibition was 91% (active).

For the compound `CC12C(=O)OC(=O)C(c3ccccc31)c1ccccc12`, the growth inhibition is 11% (inactive).

Consider `c1ccc2c(OCC3CO3)cccc2c1` (stereo not drawn), for which the growth inhibition is 93% (active).

In the case of `CCOC(=N)c1ccc(O)c(OC)c1`, the growth inhibition was 3% (inactive).

`Nc1cc(N)c(N=Nc2cccc3c(S(=O)(=O)O)cccc23)cc1N=Nc1cc([N+](=O)[O-])ccc1O`: the growth inhibition is 59% (inactive).

In the case of `COC(=O)Oc1cc(Cl)c(Cl)cc1Cl`, the growth inhibition is 10% (inactive).

`O=C(O)C1CC(c2ccccc2)=NN1c1ccccc1` (stereo not drawn): the growth inhibition was 96% (active).

On to `COc1cc([C@@H]2c3cc4c(cc3[C@@H](Nc3ccc(NC(=O)c5cc([N+](=O)[O-])cn5C)cc3)[C@H]3COC(=O)[C@H]23)OCO4)cc(OC)c1O`, for which the growth inhibition is 49% (inactive).

Source of the values: PubChem BioAssay (NCI).
